Bioassay records as filed in PubChem BioAssay.
Sampled rows, rich in hits. Any-hit rate of the full collection: about 11%.
Sm TGR block = qHTS Assay for the Inhibitors of Schistosoma Mansoni Peroxiredoxins; Potency, µM (series often up to 114 µM), actives largely listed as inhibitors; purified TGR, DTNB reduction, TNB absorbance 405 nm; 3% of 360,000 active; Schistosoma mansoni thioredoxin glutathione reductase (TGR), Q962Y6; also: nearly all actives have a fitted effect of over 60% in size
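Kinetic colorimetric format: TGR-catalysed, NADPH-driven DTNB reduction monitored via TNB absorbance. Enzyme dispensed at 20 nM; compound exposure 15 min at room temperature before reaction start.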
Pf growth 48h = Primary qHTS for delayed death inhibitors of the malarial parasite plastid, 48 hour incubation; P. falciparum luciferase growth in erythrocytes, 48 h; Potency, µM (titrated, usually from 28.7 µM), most hits filed as inhibitors; 5.9% of 310,000 active; AID 504832, 2011
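First compound was added to culture medium, then infected red cells at 0.1% parasitemia and 2% hematocrit (final). After incubation at 37 C under 5% CO2, luciferase detection reagent was dispensed and light output recorded.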
NS1 inh = qHTS Assay for Inhibitors of Influenza NS1 Protein Function; Potency, µM (doses to about 46.1 µM); 0.4% of 270,000 active; AID 2326, 2010; calls by dose curve; also: actives are rising curves; nearly all actives have a fitted effect of over 50% in size
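Growth recovery, yeast-based: influenza A NS1 expressed in S. cerevisiae causes slow growth, and suppressors are detected by OD600. The parent strain without NS1 is used as positive control.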
AMA1-RON2 inh = qHTS for Inhibitors of AMA1-RON; Towards Development of Antimalarial Drug Lead: Primary Screen; Plasmodium falciparum AMA1 (3D7) - RON2 peptide interaction; Potency, µM (top dose mostly 58.2 µM), actives largely listed as inhibitors; AlphaScreen AMA1-biotinylated RON2 peptide binding; 0.2% of 360,000 active; also: nearly all actives have a fitted effect of over 45% in size
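AMA1 (3D7) with his tag at 25 nM final met compounds first, then biotinylated RON2 peptide at 25 nM; detection used donor plus acceptor beads, 10 µg/mL apiece, read by AlphaScreen after 30 min at room temperature.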
Pf growth 96h = Primary qHTS for delayed death inhibitors of the malarial parasite plastid, 96 hour incubation; P. falciparum luciferase reporter growth, 96 h; Potency, µM (series often up to 28.7 µM), actives largely listed as inhibitors; 6.9% of 320,000 active
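Compounds incubated with erythrocytes infected by luciferase-expressing P. falciparum (2% hematocrit, 0.05% parasitemia final) for 96 hours, 37 C in 5% CO2. Growth inhibition scored as decreased luciferase luminescence.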
Large screens that a line does not name were inactive; ! = not confirmed by another sample. Unless noted, calls follow the shape of the dose curve; as a rule, active = well fitted curve in the direction sought with a large enough effect; inconclusive = small, poorly fitted or top-dose-only effect, or another doubt; inactive = no such curve, though single readings can be large; an effect the other way counts as inactive or inconclusive.

CCOc1ccccc1CNCCCSc1nnnn1C	none (no result: Pf growth 48h, NS1 inh, AMA1-RON2 inh, Pf growth 96h)
C/C(=N\Nc1ccc(S(=O)(=O)Nc2ccccc2)cc1[N+](=O)[O-])c1ccc(N2CCOCC2)cc1	Pf growth 48h inconclusive, Pf growth 96h inconclusive (no result: Sm TGR block)
CC(=O)N(CCC1(c2ccc(C)cc2)CCOC(C(C)C)C1)Cc1ccco1 (stereo not given)	Pf growth 48h 5.9µM, Pf growth 96h 4.1µM
Cc1ccc(CN2CCSc3ccc(C(=O)Nc4ccc(Cl)cc4)cc32)cc1	none (no result: Pf growth 48h, NS1 inh, AMA1-RON2 inh, Pf growth 96h)
Cc1cc(Cl)ccc1NC(=S)Nc1cccnc1	Sm TGR block 18µM
CC1CCN(S(=O)(=O)N2CCCC(C(=O)NCc3ccccc3Cl)C2)CC1 (stereo not given)	none
CC(C)(C)C(=O)Nc1ccccc1-c1nc2ccccc2[nH]c1=O	none
O=S(=O)(Nc1nc2n(n1)C(c1ccccc1)C=C(c1ccc(Cl)cc1)N2)c1ccccc1 (stereo not given)	Sm TGR block 45µM (no result: Pf growth 48h, NS1 inh, AMA1-RON2 inh, Pf growth 96h)
CCN(CC)CCCNC(=O)C1CCN(S(=O)(=O)CC)CC1	none (no result: Pf growth 48h, NS1 inh, AMA1-RON2 inh, Pf growth 96h)
Cc1nc(C)c(-c2csc(N)n2)s1	Pf growth 96h 0.329µM
Cc1ccc2[nH]c(=O)c(CN(CCCN(C)C)C(=O)Nc3ccc(F)cc3)cc2c1	Pf growth 48h inconclusive (no result: Sm TGR block)
CCOc1ccc(/C(C)=N/NC(=O)Cn2nc([N+](=O)[O-])cc2C)cc1	none
COc1ccccc1CNC(=O)c1ccc(-c2ccccc2Cl)o1	Sm TGR block inconclusive, Pf growth 96h 10µM
Cc1cc(NC(=S)Nc2ccccc2)ccc1Br	Pf growth 96h inconclusive
Nc1ccc(C(=O)NCC(=O)O)cc1	Pf growth 48h 12µM!, Pf growth 96h 9.3µM! (no result: NS1 inh)
Cc1ccc(-c2nnn(CC(=O)N(CC3CCCO3)C(C(=O)NC3CCCC3)c3ccc(F)cc3)n2)o1 (stereo not given)	Pf growth 48h 12µM (no result: Pf growth 96h)
NC(=O)CC[C@@H]1NC(=O)[C@H](Cc2ccccc2)NC(=O)[C@H](Cc2ccc(O)cc2)NC(=O)[C@@H](N)CSSC[C@@H](C(=O)N2CCC[C@H]2C(=O)N[C@@H](CCCN=C(N)N)C(=O)NCC(N)=O)NC(=O)[C@H](CC(N)=O)NC1=O	Pf growth 48h inconclusive, Pf growth 96h 12µM! (no result: AMA1-RON2 inh)
OCc1cccc[n+]1Cc1ccccc1	none (no result: Sm TGR block, Pf growth 48h, NS1 inh, Pf growth 96h)
CNc1sc(C(=O)c2ccc(F)cc2)c(N)c1-c1nc2ccccc2s1	Sm TGR block 40µM (no result: Pf growth 48h)
CC1(C)CC(NC(=O)c2ccc(Cl)c(S(=O)(=O)N(Cc3ccccc3)c3ccccc3)c2)CC(C)(C)N1	Pf growth 48h 5.2µM, Pf growth 96h 7.4µM (no result: NS1 inh)
Cc1ccc(S(=O)(=O)NCC(=O)N(c2ccccc2)C(C(=O)NCc2ccccc2)c2ccco2)cc1 (stereo not given)	Pf growth 96h 13µM
O=C(C[n+]1cc(Br)cc(Br)c1)c1cccc([N+](=O)[O-])c1	Sm TGR block 10µM, Pf growth 48h inconclusive, NS1 inh inconclusive, Pf growth 96h inconclusive
Nc1ccccc1SC1CC(=O)N(c2ccc(Cl)c(Cl)c2)C1=O (stereo not given)	none
O=c1cc(O)c(-c2ccc(Cl)cc2)c(Cl)[nH]1	Pf growth 48h 13µM
COc1ccc(OC)c(C2CC(=O)N3CN(c4ccc(C)c(Cl)c4)CSC3=C2C#N)c1 (stereo not given)	Sm TGR block 20µM, Pf growth 96h inconclusive (no result: Pf growth 48h)
COc1ccc(NS(=O)(=O)c2csc(C(N)=O)c2)cc1	Pf growth 48h 7.4µM, Pf growth 96h inconclusive
COc1cc2c(cc1OC)-c1cc(Nc3ccc(F)cc3)nc(=O)n1CC2	Pf growth 48h 2.1µM, Pf growth 96h 1.2µM
Cc1cc2nc(/C=C/c3nc4cc(C)c(C)cc4[nH]3)[nH]c2cc1C	Pf growth 48h 0.465µM, Pf growth 96h 0.329µM
O=c1c(CO)cc(CO)cc(CO)c1O	Pf growth 48h inconclusive, AMA1-RON2 inh 22µM
Cc1cccc(OCCn2c(CCCO)nc3ccccc32)c1	Pf growth 48h 14.7µM, Pf growth 96h inconclusive
Cc1cc(C(=O)N2CCN(c3ccccc3)CC2)no1	Sm TGR block inconclusive
CCOC(=O)/C=C1\NC(C)(C)Cc2cc(OC)c(OC)cc21	none
COc1ccc(-c2cc(-c3nnc(COC(=O)c4ccncc4)o3)c3ccccc3n2)cc1OC	Pf growth 48h 12µM, Pf growth 96h inconclusive (no result: NS1 inh)
CC(C)n1cnc2c(N(C)c3ccccc3)nc(N(CCN(C)C)Cc3ccccc3)nc21	Sm TGR block inconclusive, Pf growth 48h 4.7µM, AMA1-RON2 inh inconclusive, Pf growth 96h 0.93µM
O=C(c1cccc(C(F)(F)F)c1)C1CCCN(C(=O)/C=C/c2cnc[nH]2)C1 (stereo not given)	none
COc1ccc(-c2[nH]ncc2C(=O)NCc2cccc(Cl)c2)cc1	none (no result: Pf growth 48h, NS1 inh, AMA1-RON2 inh, Pf growth 96h)
COc1ccc(CN(C(=O)c2snc(C(N)=O)c2N)C(C(=O)NC2CCCC2)c2ccc(OC)cc2)cc1 (stereo not given)	Pf growth 48h inconclusive
CCOC(=O)N1CCC(NC(=O)C2CCN(S(=O)(=O)N3CCCC3)CC2)CC1	none
COCCNC(=O)/C(C#N)=C/c1ccc(-c2ccc(S(=O)(=O)N3CCOCC3)cc2)o1	none
COc1ccccc1NS(=O)(=O)c1ccc(N/N=C(\C)C(C)C)c([N+](=O)[O-])c1	Pf growth 48h 8.3µM, AMA1-RON2 inh inconclusive, Pf growth 96h inconclusive
COC(=O)c1cc(NC(=O)c2ccc(OC)cc2)c(=O)oc1C	none (no result: NS1 inh)
COc1ccc(N2CCN(c3nc(NCCc4ccc(OC)c(OC)c4)nc(OC)n3)CC2)cc1	Pf growth 48h inconclusive, AMA1-RON2 inh inconclusive (no result: Pf growth 96h)
S=c1sc2c(Cl)ncnc2n1-c1ccccc1	Sm TGR block 3.2µM (no result: NS1 inh)
O=C(c1cc(Cl)ccc1Cl)N1CCOCC1	Pf growth 96h 13.1µM
Cc1cc(N2C(=O)CC(N3CCN(C(c4ccccc4)c4ccccc4)CC3)C2=O)no1 (stereo not given)	Sm TGR block 45µM
Cc1ccc(C(=O)NCCC(=O)NCc2ccco2)cc1	Pf growth 96h 10µM
Cc1[nH]c2ccccc2c1C(c1ccccn1)N1CCCC1 (stereo not given)	Sm TGR block inconclusive (no result: NS1 inh)
Cc1ccccc1-c1nc(CN2CCC(C(=O)NCc3ccc(F)cc3)CC2)c(C)o1	none (no result: Pf growth 48h, NS1 inh, AMA1-RON2 inh, Pf growth 96h)
CCCCN(CC)C(=O)Cn1c(=O)n(-c2ccc(OCC)cc2)c(=O)c2c3c(sc21)CCC3	none (no result: Pf growth 48h, NS1 inh, AMA1-RON2 inh, Pf growth 96h)
COc1ccc(N2C(=O)c3ccccc3S2(=O)=O)cc1	Pf growth 48h 2.94µM
COc1cc(C(=O)NC(=S)Nc2nccs2)cc(OC)c1OC	Pf growth 96h inconclusive
